According to PMC10726135, “HNF4α isoforms regulate the circadian balance between carbohydrate and lipid metabolism in the liver”:
Whole data set: some 18,000 sequences, median “log2 normalized intensity” near 0.36, cut for the highest 2% near 7.3. The sample holds the highest values, similar sequences and a random draw of the others, so the mix is not that of the screen.

target: T1, HNF4alpha8 (COS-7 nuclear extract) (Homo sapiens, UniProt P41235-5 1-452); assay: protein-binding microarray; COS-7 nuclear extract on double-stranded Agilent 4x180k PBM; binding buffer, salt, pH and temperature not given in the material; high values mean tight binding; conditions: chain copies: 2; label: 3' end of strand 1 on the slide; dsDNA, one strand shown
T1 sequence: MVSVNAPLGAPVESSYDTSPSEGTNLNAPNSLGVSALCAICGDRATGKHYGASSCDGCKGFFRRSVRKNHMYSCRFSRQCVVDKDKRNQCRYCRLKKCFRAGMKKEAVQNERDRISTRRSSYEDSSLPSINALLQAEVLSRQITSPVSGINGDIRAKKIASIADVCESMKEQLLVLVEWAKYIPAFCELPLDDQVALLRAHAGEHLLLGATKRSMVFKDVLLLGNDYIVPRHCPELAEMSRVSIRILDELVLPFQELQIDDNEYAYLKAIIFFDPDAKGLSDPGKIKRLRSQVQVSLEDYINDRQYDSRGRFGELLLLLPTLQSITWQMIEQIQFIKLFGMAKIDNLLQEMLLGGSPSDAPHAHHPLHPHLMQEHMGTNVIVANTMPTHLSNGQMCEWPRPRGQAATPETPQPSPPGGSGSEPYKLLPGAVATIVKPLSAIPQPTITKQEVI
Procedure, shortened: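 Binding signal is the background-corrected, normalized gProcessedSignal calculated by Agilent software. It was measured by applying nuclear extracts of COS-7 cells transiently transfected with a human HNF4α isoform expression vector to a custom Agilent SurePrint G3 4x180k array of ~44,000 double-stranded ~60-nt test sequences in quadruplicate, then imaging bound HNF4α on an Agilent G2565CA scanner at 2-µm resolution.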

First: TGCCAAGGAGCCTCTGCAACCTTTGCTCTCGCCTAGGGAGATTAGAGTATCGGTCGA
Second: ATGGTTAAGGTGAAAGTCCGACTTTTAAGAGCCTAGGGAGATTAGAGTATCGGTCGA
The binding signal of the first is higher: 6.62 log2 normalized intensity for the first, 4.06 log2 normalized intensity for the second.

First: CCTTTTTTGAAGGTTAAAGTCCATTTTTGAGCCTAGGGAGATTAGAGTATCGGTCGA
Second: ACATTTTTATCCTTTTTTGAAGGTTAAAGTGCCTAGGGAGATTAGAGTATCGGTCGA
The binding signal of the first is higher: 7.52 log2 normalized intensity for the first, 3 log2 normalized intensity for the second.

First: CTGCCACATTTTTATCCTTTTTTGAAGGTTGCCTAGGGAGATTAGAGTATCGGTCGA
Second: TTTGAAGGTTAAAGTCCATTTTTGAGGACCGCCTAGGGAGATTAGAGTATCGGTCGA
The binding signal of the first is lower: 2 log2 normalized intensity for the first, 6.47 log2 normalized intensity for the second.

Going from “TTTATCCTTTTTTGAAGGTTAAAGTCCATTGCCTAGGGAGATTAGAGTATCGGTCGA” to “AAACCTCCCCCAAACCAAAGAGAAATGGTGGCCTAGGGAGATTAGAGTATCGGTCGA”, the binding signal falls from 7.82 log2 normalized intensity to 3.41 log2 normalized intensity.

Compared with “TGGTTTTCCAATCTGGTGAAAGATGATGAGGCCTAGGGAGATTAGAGTATCGGTCGA”, “TCTAAGGCAAAACACCCCTTTCACTTCTTCGCCTAGGGAGATTAGAGTATCGGTCGA” is higher in binding signal: 0.365 log2 normalized intensity for the first, 0.915 log2 normalized intensity for the second.

Going from “CCATTTATAAGAAACTGCTCCTGCTTGGGAGCCTAGGGAGATTAGAGTATCGGTCGA” to “TGCCAGCCCCGAGATAACCCCTCTCCAAGCGCCTAGGGAGATTAGAGTATCGGTCGA”, the binding signal rises from -0.881 log2 normalized intensity to 4.43 log2 normalized intensity.

Going from “ATAGACTGTCCCTCAGTGTGGGACTTTGGTGCCTAGGGAGATTAGAGTATCGGTCGA” to “AGAAGGAAAAGGCCTGACCTTTGCCCTCTGGCCTAGGGAGATTAGAGTATCGGTCGA”, the binding signal rises from 3.52 log2 normalized intensity to 10.4 log2 normalized intensity.

Compared with “GACCTTTGCCCTCTGGCCCTTAAAGGCTTTGCCTAGGGAGATTAGAGTATCGGTCGA”, “CAGAGGCTTCCTCTTTGGTGCAAAGGTCAGGCCTAGGGAGATTAGAGTATCGGTCGA” is lower in binding signal: 7.8 log2 normalized intensity for the first, 7.47 log2 normalized intensity for the second.

First: AGAGGACAGAAGAAGGAAAAGGCCTGACCTGCCTAGGGAGATTAGAGTATCGGTCGA
Second: CCCTCGACCTTTGCCCTCCATAAGGGGGAGGCCTAGGGAGATTAGAGTATCGGTCGA
The binding signal of the first is lower: 1.07 log2 normalized intensity for the first, 6.74 log2 normalized intensity for the second.

Going from “GAAAAGGCCTGACCTTTGCCCTCTGGCCCTGCCTAGGGAGATTAGAGTATCGGTCGA” to “CCCTGCCTGACCTGCCCTTTGTCCCTCCTGGCCTAGGGAGATTAGAGTATCGGTCGA”, the binding signal falls from 9.29 log2 normalized intensity to 5.06 log2 normalized intensity.

Going from “ACAGAAGAAGGAAAAGGCCTGACCTTTGCCGCCTAGGGAGATTAGAGTATCGGTCGA” to “TCACTGACCTCTGCCCTACTGTATATCCTGGCCTAGGGAGATTAGAGTATCGGTCGA”, the binding signal falls from 5.58 log2 normalized intensity to 2.89 log2 normalized intensity.

Compared with “TTCTGCCCCTTGCTCCTGCTTGCTGGCTTTGCCTAGGGAGATTAGAGTATCGGTCGA”, “CTCTTTGGTGCAAAGGTCAGGACAAGGCTCGCCTAGGGAGATTAGAGTATCGGTCGA” is higher in binding signal: 1.35 log2 normalized intensity for the first, 4.73 log2 normalized intensity for the second.

In the case of “TGGTGCAAAGGTCAGGACAAGGCTCTGGTGGCCTAGGGAGATTAGAGTATCGGTCGA”, the binding signal is reported as 4.55 log2 normalized intensity.
